Where a name gives a salt, the structure may show the parent alone.
How the values were obtained:
Conditions in all cases: incubation time: 27 h, anaerobic, 37 °C;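 for the amine columns active = adjusted P below 0.05 in both replicates with a change the same way and a mean fold change under 0.8 or over 1.25; inactive = the rest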
[1] = tested on: Clostridium sporogenes DSM 1664; test: growth (OD595) fold change vs plate DMSO controls (fold change (ratio)); higher = more growth
Summary of the method: (§1)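 To obtain OD, 595 nm absorbance readings were blank-subtracted, corrected for compound background using 20 µM compound solutions in water, and multiplied by a calibration factor of 5. They came from 96-well mGAM cultures grown anaerobically for 27 h at 37 °C and shaken before reading. Growth is the fold change relative to the median of plate DMSO controls. Two biological replicates were averaged, and fold changes above 1.5 were set to NA.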

Escherichia coli IAI1 [2] = test: as above
Summary of the method: as §1

[3] = tested on: Klebsiella aerogenes DSM 30053; test: as above
Summary of the method: as §1

[4] = tested on: Ruminococcus gnavus DSM 108212; test: as above
Summary of the method: as §1

[5] = tested on: Klebsiella aerogenes DSM 30053; test: fold change of Histamine concentration vs plate DMSO controls (fold change (ratio)); higher = more amine produced, active = hit call of the paper (significant change in both replicates, either direction)
Summary of the method: (§2)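 In 80 µL wells, cultures of four gut bacterial strains in mGAM started at OD 0.1 before a 1:1 dilution and grew anaerobically at 37 °C for 27 h. Compounds were added to 20 µM final, except sweeteners at 50 µM final. After extraction of whole cultures with cold acetonitrile/methanol plus 0.1% formic acid and centrifugation, amines were measured by LC–triple-quadrupole MS in dynamic MRM mode against external calibration curves, with within-batch drift correction. Values give fold change over DMSO controls on the same plate, averaged across 2 biological replicates.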

[6] = tested on: Clostridium sporogenes DSM 1664; test: fold change of Tryptamine concentration vs plate DMSO controls (fold change (ratio)); higher = more amine produced, active = hit call of the paper (significant change in both replicates, either direction)
Summary of the method: as §2

[7] = tested on: Ruminococcus gnavus DSM 108212; test: as above
Summary of the method: as §2

Escherichia coli IAI1 [8] = test: fold change of Putrescine concentration vs plate DMSO controls (fold change (ratio)); higher = more amine produced, active = hit call of the paper (significant change in both replicates, either direction)
Summary of the method: as §2

[9] = tested on: Klebsiella aerogenes DSM 30053; test: as above
Summary of the method: as §2

Escherichia coli IAI1 [10] = test: fold change of Cadaverine concentration vs plate DMSO controls (fold change (ratio)); higher = more amine produced, active = hit call of the paper (significant change in both replicates, either direction)
Summary of the method: as §2

[11] = tested on: Klebsiella aerogenes DSM 30053; test: as above
Summary of the method: as §2

[12] = tested on: Ruminococcus gnavus DSM 108212; test: fold change of 2-Phenylethylamine concentration vs plate DMSO controls (fold change (ratio)); higher = more amine produced, active = hit call of the paper (significant change in both replicates, either direction)
Summary of the method: as §2

Row | Structure (SMILES) | growth [1] | growth (Escherichia coli IAI1 [2]) | growth [3] | growth [4] | fold change of Histamine concentration [5] | fold change of Tryptamine concentration [6] | fold change of Tryptamine concentration [7] | fold change of Putrescine concentration (Escherichia coli IAI1 [8]) | fold change of Putrescine concentration [9] | fold change of Cadaverine concentration (Escherichia coli IAI1 [10]) | fold change of Cadaverine concentration [11] | fold change of 2-Phenylethylamine concentration [12]
1 | OC[C@H]1O[C@@](CO)(O[C@H]2O[C@H](CO)[C@@H](O)[C@H](O)[C@H]2O)[C@@H](O)[C@@H]1O [Sucrose] (50 µM) | 1.08 | 0.938 | 1.09 | 1.12 | 0.917 (inactive) | 1.07 (inactive) | 1.08 (inactive) | 1 (inactive) | 0.977 (inactive) | 0.964 (inactive) | 1.05 (inactive) | 1.12 (inactive)
2 | OC[C@H]1O[C@H](O[C@H]2[C@H](O)[C@@H](O)[C@H](O)O[C@@H]2CO)[C@H](O)[C@@H](O)[C@@H]1O [Maltose] (50 µM) | 1 | 1.03 | 1.03 | 1 | 0.966 (inactive) | 0.991 (inactive) | 0.984 (inactive) | 1.02 (inactive) | 0.996 (inactive) | 1.06 (inactive) | 0.999 (inactive) | 1.01 (inactive)
3 | C[C@H](CCC(=O)O)[C@H]1CC[C@H]2[C@@H]3[C@H](O)C[C@@H]4C[C@H](O)CC[C@]4(C)[C@H]3CC[C@]12C [Chenodiol] (20 µM) | 1.06 | 0.995 | 1.02 | 1.01 | 1 (inactive) | 1.03 (inactive) | 1.03 (inactive) | 1 (inactive) | 0.999 (inactive) | 1.04 (inactive) | 1.02 (inactive) | 0.994 (inactive)
4 | O=C(Oc1ccccc1)c1ccccc1O [Phenyl salicylate] (20 µM) | 1.08 | 0.961 | 0.971 | 1.04 | 1.09 (inactive) | 1.12 (inactive) | 1.08 (inactive) | 1.03 (inactive) | 0.942 (inactive) | 0.916 (inactive) | 1 (inactive) | 1.13 (inactive)
5 | O=c1oc2cc(O)ccc2s1 [Tioxolone] (20 µM) | 1.04 | 1.01 | 0.979 | 1.07 | 1.02 (inactive) | 1.05 (inactive) | 0.987 (inactive) | 1.02 (inactive) | 0.997 (inactive) | 0.989 (inactive) | 0.987 (inactive) | 0.959 (inactive)
6 | Nc1ccc(S(N)(=O)=O)cc1 [Sulfanilamide] (20 µM) | 0.877 | 1.03 | 0.987 | 1.15 | 0.919 (inactive) | 1.12 (inactive) | 1.11 (inactive) | 0.908 (inactive) | 0.951 (inactive) | 0.919 (inactive) | 1.03 (inactive) | 1.15 (inactive)
7 | CCN(CCCc1ccccc1)CCCc1ccccc1 [Alverine citrate salt] (20 µM) | 0.998 | 1.01 | 1.11 | 0.708 | 0.972 (inactive) | 1.03 (inactive) | 0.74 (active) | 0.895 (inactive) | 1.02 (inactive) | 1.29 (active) | 1.02 (inactive) | 0.782 (inactive)
8 | CCn1cc(C(=O)O)c(=O)c2cc(F)c(N3CCNCC3)nc21 [Enoxacin] (20 µM) | 0.0582 | 0.0418 | 0.246 | 1.01 | 0.228 (active) | 0.0679 (active) | 0.892 (inactive) | 0.878 (inactive) | 1.19 (inactive) | 0.269 (active) | 0.961 (inactive) | 0.905 (inactive)
9 | Cn1c(=O)c2c(ncn2CC(O)CO)n(C)c1=O (stereo unspecified) [Diprophylline] (20 µM) | 0.915 | 1.02 | 0.992 | 0.783 | 1.03 (inactive) | 0.964 (inactive) | 0.971 (inactive) | 1.02 (inactive) | 1.01 (inactive) | 0.98 (inactive) | 1 (inactive) | 0.99 (inactive)
10 | CCCCC1C(=O)N(c2ccccc2)N(c2ccccc2)C1=O [Phenylbutazone] (20 µM) | 1.03 | 0.993 | 1.01 | 1.02 | 1.05 (inactive) | 0.986 (inactive) | 0.969 (inactive) | 0.992 (inactive) | 1.05 (inactive) | 1.01 (inactive) | 1.04 (inactive) | 0.878 (inactive)
11 | N=C(N)Nc1ccc(C(=O)Oc2ccc3cc(C(=N)N)ccc3c2)cc1 [Nafamostat Mesylate] (20 µM) | 1.04 | 0.933 | 0.99 | 0.967 | 0.92 (inactive) | 0.959 (inactive) | 0.91 (inactive) | 1.04 (inactive) | 1.06 (inactive) | 1.04 (inactive) | 1.01 (inactive) | 0.948 (inactive)
12 | OCCN1CCN(CCCN2c3ccccc3Sc3ccc(Cl)cc32)CC1 [Perphenazine] (20 µM) | 1.05 | 0.856 | 0.838 | 0.94 | 1.07 (inactive) | 0.999 (inactive) | 0.897 (inactive) | 1.02 (inactive) | 1.02 (inactive) | 1.01 (inactive) | 0.999 (inactive) | 0.892 (inactive)
13 | CC(=O)Oc1ccc(C(=C2CCCCC2)c2ccc(OC(C)=O)cc2)cc1 [Cyclofenil] (20 µM) | 0.924 | 1.04 | 1.03 | 0.991 | 0.983 (inactive) | 0.873 (inactive) | 0.953 (inactive) | 1.05 (inactive) | 0.997 (inactive) | 0.997 (inactive) | 1 (inactive) | 0.942 (inactive)

Reference: the supplement of paper PMC12494721
